We go through 20 molecules from PubChem BioAssay (EPA / NIEHS).

The source made the active and inactive calls. How the source made its calls: active means hit-call score of the fitted dose curve at least 0.9, where 1 is the maximum; inactive means score below 0.9.

The test in a line: ATG_PXRE_CIS: Attagene CIS-FACTORIAL HepG2 Assay for human Pregnane X Receptor Element (PXRE) (AID 2282957). To be noted: HepG2 Attagene CIS-FACTORIAL PXRE reporter, mRNA; actives raise or lower the signal. A digest of the protocol:
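HepG2 cells transiently transfected with cis-regulated multiple reporter transcription units; endogenous factor activity measured as reporter mRNA 24 h after dosing. RT-PCR, fluorescent primer extension, HpaI digestion, capillary electrophoresis; bidirectional fit versus DMSO baseline.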
Usually AC50 stands for the concentration at which the activity in the assay is half-maximal. For `CC1(C)O[C@@H]2C[C@H]3[C@@H]4CCC5=CC(=O)C=C[C@]5(C)[C@@]4(F)[C@@H](O)C[C@]3(C)[C@]2(C(=O)CO)O1`, the AC50 is 13.8 µM (active).

With `CCOc1ccc(N=Nc2ccc(C=Cc3ccc(N=Nc4ccc(OCC)cc4)cc3S(=O)(=O)O)c(S(=O)(=O)O)c2)cc1`, the AC50 was 39.9 µM (active).

Take `c1ccc(CN(Cc2ccccc2)Cc2ccccc2)cc1`: the AC50 was 2.51 µM (active).

Take `CC(=O)CC(=O)Nc1ccccc1`: the molecule was called inactive.

With `O=CCc1ccccc1`, the AC50 was 9.42 µM (active).

Take `C=C(C)[C@H]1CC=C(C)C(=O)C1`: the AC50 was 27.9 µM (active).

In the case of `CC(C)OCCO`, the result was inactive.

With `CC(C)CCCCCCc1ccc(OCCOCCO)cc1`, the outcome was inactive.

Take `CCc1cc(C(C)(C)C)c(O)c(C(C)(C)C)c1`: the AC50 is 8.94 µM (active).

`CC(=O)OCCCc1ccccc1`: the AC50 was 27.4 µM (active).

With `C=CC(C)(O)CCC=C(C)C` (stereo not given), the AC50 was 46.9 µM (active).

Regarding `Nc1c(Cl)cc(Cl)cc1[N+](=O)[O-]`, the AC50 is 27.7 µM (active).

In the case of `C[C@H](CCC(=O)NCC(=O)O)[C@H]1CC[C@H]2[C@@H]3[C@H](O)C[C@@H]4C[C@H](O)CC[C@]4(C)[C@H]3C[C@H](O)[C@]12C`, the result was inactive.

For `CCCOCCO`, the call was inactive.

Turning to `CN(C)C(=S)SC(=S)N(C)C`, the AC50 was 73.8 µM (active).

For `Cc1cc(CCC(=O)OCCOCCOCCOC(=O)CCc2cc(C)c(O)c(C(C)(C)C)c2)cc(C(C)(C)C)c1O`, the AC50 was 24.3 µM (active).

Turning to `COC(=O)c1ccc(OC)cc1`, the molecule was called inactive.

In the case of `COC(C)(C)CCO`, the outcome was inactive.

In the case of `CC(=O)O[C@@H]1CC2CCC1(C)C2(C)C` (stereo not given in full), the call was inactive.

Regarding `C[C@H]1O[C@@H](O[C@H]2[C@@H](O)C[C@H](O[C@H]3[C@@H](O)C[C@H](O[C@H]4CC[C@@]5(C)[C@H](CC[C@@H]6[C@@H]5C[C@@H](O)[C@]5(C)[C@@H](C7=CC(=O)OC7)CC[C@]65O)C4)O[C@@H]3C)O[C@@H]2C)C[C@H](O)[C@@H]1O`, the AC50 is 0.271 µM (active).
